The supplement of paper PMC13380429

Experiments:
[1] = tested on: Vero E6 infected with SARS-CoV-2; assay: morphology score (similarity to uninfected cells); higher = more like uninfected cells; conditions: 24 h
[2] = tested on: Vero E6 infected with SARS-CoV-2; assay: SARS-CoV-2 infection rate relative to infected DMSO; higher = more infection, active = 60 or less; conditions: 24 h

| Structure (SMILES) | morphology score [1] | SARS-CoV-2 infection rate [2] |
| --- | --- | --- |
| CN1C(C)(C)CCCC1(C)C [pempidine] (10 µM) | 0.0949 | 96% (inactive) |
| COc1ccc(-c2oc3cc(OC)ccc3c2C(=O)c2ccc(C#N)cc2)cc1 (10 µM) | 0.111 | 97% (inactive) |
| Cc1[nH]c(/C=C2\C(=O)Nc3ccccc32)c(C)c1CCC(=O)O [orantinib] (10 µM) | 0.123 | 92.5% (inactive) |
| Nc1ncccc1-c1nc2ccc(-c3ccccc3)nc2n1-c1ccc(C2(N)CCC2)cc1 (10 µM) | 0.702 | 29.5% (active) |
| Nc1nc(OCC2CCCCC2)c2nc[nH]c2n1 (10 µM) | 0.0911 | 90.5% (inactive) |
| CC1(C)S[C@@H]2[C@H](NC(=O)[C@H](N)c3ccccc3)C(=O)N2[C@H]1C(=O)O [ampicillin] (10 µM) | 0.141 | 102% (inactive) |
| CCCCC/C=C\C/C=C\C/C=C\CCCCC(=O)O [gamma-linolenic-acid] (10 µM) | 0.0589 | 102% (inactive) |
| CCCN1CCCC(c2cccc(O)c2)C1 (stereo in doubt) [preclamol] (10 µM) | -0.1 | 114% (inactive) |
| Fc1ccc(C(OCCN2CCN(CCCc3ccccc3)CC2)c2ccc(F)cc2)cc1 [vanoxerine] (0.833333 µM) | 0.275 | 86% (inactive) |
| Cc1[nH]cnc1-c1ccc(Cl)cc1 [lofemizole] (10 µM) | -0.0942 | 102% (inactive) |
| COc1c(O)cc2c(c1O)[C@@H]1O[C@H](CO)[C@@H](O)[C@H](O)[C@H]1OC2=O [bergenin] (10 µM) | 0.087 | 96% (inactive) |
| CCOC(=O)c1ccc(C#Cc2ccc3c(c2)C(C)(C)CCS3)nc1 [tazarotene] (10 µM) | -0.0471 | 93% (inactive) |
| CCOC(=O)[C@H](CCc1ccccc1)N[C@H]1CS[C@H](c2cccs2)CN(CC(=O)O)C1=O [temocapril] (10 µM) | 0.0304 | 114% (inactive) |
| Cc1cccc(Cc2c[nH]cn2)c1C [detomidine] (10 µM) | -0.193 | 116% (inactive) |
| CNCCCOc1cc(F)c(-c2c(Cl)nc3ncnn3c2N[C@@H](C)C(F)(F)F)c(F)c1 [cevipabulin] (10 µM) | -0.0738 | 92% (inactive) |
| Oc1cc2c(c(Cl)c1O)CCNCC2c1ccccc1 (configuration not stated) (10 µM) | 0.16 | 97.5% (inactive) |
| O=C(CC12CC3CC(CC(C3)C1)C2)Nc1cccc2nc(NCCNCCO)ccc12 (10 µM) | -0.132 | 116% (inactive) |
| CC[C@H]1OC(=O)[C@H](C)[C@@H](O[C@H]2C[C@@](C)(OC)[C@@H](O)[C@H](C)O2)[C@H](C)[C@@H](O[C@@H]2O[C@H](C)C[C@H](N(C)C)[C@H]2O)[C@](C)(OC)C[C@@H](C)C(=O)[C@H](C)[C@@H](O)[C@]1(C)O [clarithromycin] (10 µM) | -0.0778 | 109% (inactive) |
| C=CCN1CC[C@]23c4c5ccc(O)c4O[C@H]2[C@@H](OCCOCCOCCOCCOCCOCCOCCOC)CC[C@@]3(O)[C@H]1C5 [naloxegol] (10 µM) | 0.25 | 92% (inactive) |
| CC(C)(C)c1cc(C=C(C#N)C#N)cc(C(C)(C)C)c1O [tyrphostin-A9] (0.833333 µM) | 0.116 | 80.5% (inactive) |
| CCN(CC)CCOC(=O)C1(c2ccc([N+](=O)[O-])cc2)CCCC1 [nitrocaramiphen] (10 µM) | 0.137 | 104% (inactive) |
| CO/N=C(\C(=O)N[C@@H]1C(=O)N2C(C(=O)OCOC(=O)C(C)(C)C)=C(/C=C\c3scnc3C)CS[C@H]12)c1csc(N)n1 [cefditoren-pivoxil] (10 µM) | 0.149 | 99.5% (inactive) |
| CC(C)(N)C(=O)N[C@H](COCc1ccccc1)C(=O)N1CCC2(CC1)CN(S(C)(=O)=O)c1ccccc12 [ibutamoren] (10 µM) | -0.0834 | 108% (inactive) |
| CCc1cc(C(C)=O)c(O)cc1OCCCCCC(C)(C)c1nn[nH]n1 (10 µM) | 0.0736 | 100% (inactive) |
| CCCCC(=O)OCC(=O)[C@]1(O)Cc2c(O)c3c(c(O)c2[C@@H](O[C@H]2C[C@H](NC(=O)C(F)(F)F)[C@H](O)[C@H](C)O2)C1)C(=O)c1c(OC)cccc1C3=O [valrubicin] (0.833333 µM) | 0.122 | 97% (inactive) |
| CCn1cc(C(=O)O)c(=O)c2ccc(C)nc21 [nalidixic-acid] (10 µM) | -0.0613 | 106% (inactive) |
